# In PubChem BioAssay AID1053118 (Broad Institute, 2014):
# Measured potencies and affinities stand elsewhere. Active and inactive are the calls of the source.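 The calls were made as follows: active = fitted half-maximal concentration for ATP signal loss at most twice the top valid dose; inconclusive = flat curve between -70 and -30%, or an invalid fit; inactive = flat within ±30%, wrong direction, or potency past limit.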
# Assay: HepG2 cell cytotoxicity, dose response, cytotoxicity control, cherry-picks, set 5 (AID 1053118)
# Settings: HepG2 viability, ATP luminescence, 72 h; series mostly up to 26 µM
row,Structure (SMILES),outcome
1,O=C(CSc1nc2ncc(Cl)cc2[nH]1)c1c[nH]c2ccccc12,inactive
2,C[C@@H]1CN([C@@H](C)CO)C(=O)c2cc(-c3ccncc3)cnc2O[C@@H]1CN(C)C(=O)Cc1cccnc1,inactive
3,N#C[C@@H]1[C@H](c2ccccc2C2=CCCCC2)[C@@H](CO)N1S(=O)(=O)c1ccccc1,inactive
4,COc1ccc(C)cc1N(CC(=O)Nc1cccc(N(C)S(C)(=O)=O)c1)S(C)(=O)=O,inactive
5,C[C@H](CO)N1C[C@H](C)[C@@H](CN(C)Cc2ccc(-c3ccccc3)cc2)Oc2ccc(NC(=O)C3CCCCC3)cc2C1=O,inactive
6,CCN1CCN(C(c2ccccc2)c2nnnn2Cc2ccccc2)CC1 (configuration not stated),inactive
7,COCC(=O)Nc1ccc2c(c1)C(=O)N(C)[C@@H]1CC[C@@H](CC(=O)NCc3ccccc3Cl)O[C@H]1CO2,inactive
8,C[C@@H]1CN([C@H](C)CO)C(=O)c2cc(NC(=O)C3CCCCC3)ccc2O[C@H]1CN(C)Cc1ccc(-c2ccccc2)cc1,inactive
9,C[C@H](CO)N1C[C@H](C)[C@@H](CN(C)Cc2ccccc2)Oc2ncc(-c3ccccc3)cc2C1=O,inactive
10,CC(C)(C)[S@@](=O)N1Cc2cc(C(=O)NCc3ccccc3F)nc(-c3cccc(-c4ccncc4)c3)c2[C@H]1CCO,inactive
11,COCC(=O)Nc1ccc2c(c1)C(=O)N(C)[C@H]1CC[C@H](CC(=O)NCc3ccccc3Cl)O[C@H]1CO2,inactive
12,COc1ccc(CN(C2CCCC2)S(=O)(=O)c2ccc(-n3cnnn3)cc2)cc1OC,inactive
13,CN1c2ccc(-c3ccccc3)cc2[C@@H]2[C@@H](CCN2C(=O)CN2CCOCC2)[C@H]1CO,inactive
14,S=C(NCC1CCCO1)Nc1ccc(Cl)cc1Cl (configuration not stated),inactive
15,C[C@H](CO)N1C[C@H](C)[C@H](CN(C)C(=O)c2cccc(F)c2)Oc2ncc(-c3ccccc3)cc2C1=O,inactive
16,O=S(=O)(c1ccccc1F)N1CC[C@@H]2[C@H](CO)Nc3ccc(-c4cccc(F)c4)cc3[C@@H]21,inactive
17,CO[C@H]1CN(C)C(=O)c2cc(NC(=O)Nc3ccc(Cl)c(Cl)c3)ccc2OC[C@@H](C)NC[C@@H]1C,inactive
18,COC(=O)C[C@@H]1CC[C@H]2[C@@H](COc3ccc(NC(=O)Cc4cccs4)cc3C(=O)N2C)O1,inactive
19,CSc1ccccc1C(=O)C1CCCN(C(=O)CCc2cccnc2)C1 (configuration not stated),inactive
20,C[C@@H]1CN([C@@H](C)CO)C(=O)c2cc(NC(=O)C3CCCCC3)ccc2O[C@H]1CN(C)Cc1ccc(-c2ccccc2)cc1,inactive
21,CC(C)(C)[S@](=O)N1Cc2cc(C(=O)NCc3ccccc3F)nc(-c3cccc(-c4cncnc4)c3)c2[C@@H]1CCO,inactive
22,COc1cccc(-c2ccc3c(c2)[C@@H]2[C@@H](CCN2S(=O)(=O)c2cccc(OC)c2)[C@@H](CO)N3)c1,inactive
